Where a name gives a salt, the structure may show the parent alone. ± gives the standard deviation or the standard deviation of the averaged measurements.

The values that follow come from the supplement of paper PMC7366291.

Holding throughout (conditions): 25 µM; exposure: 24-48 hpf
Assay [1] has as its system Danio rerio Tg(wt1b:EGFP) embryo, pronephros. The assay can be described thus: glomerular separation, fold change vs DMSO control; higher = glomeruli further apart (abnormal). Put shortly:
(§1)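 From 24 to 48 hpf, at 28.5°C, dechorionated Tg(wt1b:EGFP) zebrafish embryos sat in HEPES-buffered E3 with 0.003% PTU carrying 25 μM compound and 0.5% DMSO. Their pronephroi were imaged dorsally in 96-well plates filled with agarose, using 470 nm light and 10 z-slices. A Fiji macro measured distances and angles between 16 reference points that were set manually on maximum projections, and any value more than 2 SD from its feature mean was excluded. Features are expressed as fold change relative to the mean of DMSO-treated embryos imaged on the same day.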

The test system is the same in assay [2]. The assay can be described thus: glomerular width (mean of left and right), fold change vs DMSO control; higher = wider glomerulus. Put shortly: as §1
Assay [3] shares this test system. The assay can be described thus: fraction of imaged embryos annotated as normal kidney; higher = less nephrotoxic; extreme values may be limits of the assay. Put shortly:
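Dechorionated Tg(wt1b:EGFP) zebrafish embryos were incubated with 25 μM compound in 0.5% DMSO, 5 mM HEPES-buffered E3 and 0.003% PTU from 24 to 48 hpf at 28.5°C. Pronephroi were then imaged by widefield fluorescence, and the fraction of embryos per treatment assigned by hand to the normal-kidney category is given.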

For assay [4] the test system is unchanged. The assay can be described thus: pronephric angle neck segment to proximal convoluted tubule (mean of left and right), fold change vs DMSO control; higher = larger pronephric angle. In outline:
as §1

`Cc1ncc([N+](=O)[O-])n1CC(O)CCl` (configuration not stated) [Ornidazole] returned a glomerular separation in assay [1] of 0.923 ± 0.39. The same molecule displayed a glomerular width in assay [2] of 1.06 ± 0.028. In addition, the “fraction of imaged embryos annotated as normal kidney” value (“fraction of imaged embryos annotated” for short) in assay [3] stood at 0.75. In assay [4], the “pronephric angle neck segment” value stood at 0.985 ± 0.027.

In the case of `C=C(CC)C(=O)c1ccc(OCC(=O)O)c(Cl)c1Cl` [Ethacrynic acid], the glomerular separation in assay [1] amounted to 1.05 ± 0.28. Besides, the glomerular width in assay [2] amounted to 1.02 ± 0.0053. The “fraction of imaged embryos annotated” value in assay [3] was 0.75. In addition, the “pronephric angle neck segment” value in assay [4] stood at 0.9182 ± 0.0012.

The molecule `Nc1nc2ccc(OC(F)(F)F)cc2s1` [Riluzole hydrochloride] had a glomerular separation in assay [1] of 0.834 ± 0.22. The same molecule showed a glomerular width in assay [2] of 0.964 ± 0.02. Further, the “fraction of imaged embryos annotated” value in assay [3] amounted to 0.833. Further, the “pronephric angle neck segment” value in assay [4] worked out at 1.036 ± 0.0021.

For `CCOC(=O)C1=C(C)NC(C)=C(C(=O)OC)C1c1cccc(Cl)c1Cl` (configuration not stated) [Felodipine], the glomerular separation in assay [1] was determined as 5.36 ± 2.5. Also, the glomerular width in assay [2] was 0.634 ± 0.029. For the same molecule, in assay [3], the “fraction of imaged embryos annotated” value is 0. Further, the “pronephric angle neck segment” value in assay [4] turned out to be 1.44 ± 0.022.

Consider `CN1CCN(CC(=O)N2c3ccccc3C(=O)Nc3cccnc32)CC1` [Pirenzepine dihydrochloride], for which the glomerular separation in assay [1] worked out at 1.19 ± 0.65. For the same molecule, in assay [2], the glomerular width was determined as 0.9891 ± 0.0015. Besides, in assay [3], the “fraction of imaged embryos annotated” value came out at 0.75. Moreover, in assay [4], the “pronephric angle neck segment” value was 1.03 ± 0.059.

With `COc1cccc(OC)c1C(=O)N[C@@H]1C(=O)N2[C@@H]1SC(C)(C)[C@@H]2C(=O)O` [Methicillin sodium], the glomerular separation in assay [1] is 1.21 ± 0.55. In assay [2], this molecule came in with a glomerular width of 1.05 ± 0.057. Besides, the “fraction of imaged embryos annotated” value in assay [3] came out at 0.5. Further, the “pronephric angle neck segment” value in assay [4] was 1 ± 0.037.

In assay [1], `CCCSc1ccc2[nH]c(NC(=O)OC)nc2c1` [Albendazole] registered a glomerular separation of 3.72 ± 1.5. Further, the glomerular width in assay [2] is 0.591 ± 0.025. Moreover, the “fraction of imaged embryos annotated” value in assay [3] amounted to 0. The “pronephric angle neck segment” value in assay [4] was determined as 1.97 ± 0.07.

In assay [1], `CCCCCN(C)CCC(O)(P(=O)(O)O)P(=O)(O)O` [Ibandronate sodium] returned a glomerular separation of 0.837 ± 0.21. Besides, the glomerular width in assay [2] amounted to 1.06 ± 0.025. Moreover, the “fraction of imaged embryos annotated” value in assay [3] was 0.833. Moreover, the “pronephric angle neck segment” value in assay [4] came out at 0.981 ± 0.048.

`CCCCC1=NC2(CCCC2)C(=O)N1Cc1ccc(-c2ccccc2-c2nnn[nH]2)cc1` [Irbesartan] displayed a glomerular separation in assay [1] of 3.04 ± 1.1. Further, in assay [2], the glomerular width was 0.56 ± 0.11. For the same molecule, in assay [3], the “fraction of imaged embryos annotated” value stood at 0.75. For the same molecule, the “pronephric angle neck segment” value in assay [4] came out at 1.1 ± 0.022.

In assay [1], `CCN[C@H]1CN(CCCOC)S(=O)(=O)c2sc(S(N)(=O)=O)cc21` [Brinzolamide] gave a glomerular separation of 1.47 ± 0.71. In addition, in assay [2], the glomerular width was found to be 1.053 ± 0.0011. The “fraction of imaged embryos annotated” value in assay [3] was found to be 0.5. For the same molecule, the “pronephric angle neck segment” value in assay [4] stood at 1.1 ± 0.069.

For `C#C[C@]1(O)CC[C@H]2[C@@H]3CCC4=CC(=O)CC[C@@H]4[C@H]3CC[C@@]21CC` [Norgestrel-(-)-D], the glomerular separation in assay [1] worked out at 0.798 ± 0.23. In assay [2], this molecule came in with a glomerular width of 1.016 ± 0.0075. Also, the “fraction of imaged embryos annotated” value in assay [3] was 1. Moreover, the “pronephric angle neck segment” value in assay [4] amounted to 1.03 ± 0.013.

Molecule `C[C@H]1C[C@H]2[C@@H]3CCC4=CC(=O)C=C[C@]4(C)[C@@]3(F)[C@@H](O)C[C@]2(C)[C@@]1(O)C(=O)CO` [Betamethasone] showed a glomerular separation in assay [1] of 1.2 ± 0.31. This molecule displayed a glomerular width in assay [2] of 1.17 ± 0.088. Moreover, the “fraction of imaged embryos annotated” value in assay [3] is 0.583. In assay [4], the “pronephric angle neck segment” value came to 1.04 ± 0.053.

For the molecule `C#C[C@]1(OC(C)=O)CC[C@H]2[C@@H]3CCC4=C[C@@H](OC(C)=O)CC[C@@H]4[C@H]3CC[C@@]21C` [Ethynodiol diacetate], in assay [1], the glomerular separation is 1.12 ± 0.65. For the same molecule, the glomerular width in assay [2] was determined as 0.958 ± 0.052. Moreover, in assay [3], the “fraction of imaged embryos annotated” value is 0.75. In addition, the “pronephric angle neck segment” value in assay [4] is 1.13 ± 0.057.
